The campaign covered roughly 39,000 compounds. About 3,300 (8.5%) were called active. For the sample, actives were picked, then their nearest neighbours and some compounds at random.
Each molecule was assayed on HepG2 (assay: cytotoxicity call (relative viability < 0.9)). Details: 10 µM.
In the case of C[C@@H]1CN([C@H](C)CO)C(=O)c2cc(NC(=O)Nc3ccc(C(F)(F)F)cc3)ccc2O[C@@H](C)CCCCO[C@@H]1CN(C)S(=O)(=O)c1cccs1, the cytotoxicity call is reported as “inactive”. C[C@@H]1CN([C@@H](C)CO)C(=O)c2cc(NC(=O)Nc3ccc(C(F)(F)F)cc3)ccc2O[C@@H](C)CCCCO[C@H]1CN(C)Cc1ccc2c(c1)OCO2 was tested, and the cytotoxicity call was “active”. With COc1ccccc1-c1cnc2c(c1)C(=O)N([C@@H](C)CO)C[C@@H](C)[C@@H](CN(C)C(=O)c1ccncc1)O2 the cytotoxicity call was “inactive”. C[C@H](CO)N1C[C@H](C)[C@@H](CN(C)C(=O)Nc2ccc3c(c2)OCO3)Oc2ccc(NC(=O)Cn3cnnn3)cc2C1=O was tested, and the cytotoxicity call was “inactive”. In the case of Brc1cccc2ocnc12, the cytotoxicity call is reported as “inactive”. In the case of COc1ccc(S(=O)(=O)Nc2ccc3c(c2)C(=O)N([C@H](C)CO)C[C@H](C)[C@H](CN(C)Cc2ccc(C(F)(F)F)cc2)OCCCC[C@@H](C)O3)cc1, the cytotoxicity call is reported as “active”. In the case of Cc1noc(C)c1NC(=O)N(C)C[C@@H]1OCCCC[C@@H](C)Oc2ccc(NC(=O)Nc3ccc(C(F)(F)F)cc3)cc2C(=O)N([C@H](C)CO)C[C@@H]1C, the cytotoxicity call is reported as “inactive”. C[C@@H]1CN([C@@H](C)CO)S(=O)(=O)c2ccc(-c3cccc(C(=O)N(C)C)c3)cc2O[C@@H]1CN(C)C(=O)Cc1ccccn1 was tested, and the cytotoxicity call was “inactive”. C[C@H]1CN([C@@H](C)CO)C(=O)Cc2cc(NC(=O)Nc3ccc(C(F)(F)F)cc3)ccc2O[C@H]1CN(C)Cc1ccc(C(=O)O)cc1 was tested, and the cytotoxicity call was “inactive”. For CC(C)=C[C@H]1[C@@H](c2nc3ccc(Br)cc3[nH]2)C1(C)C, the cytotoxicity call was “inactive”. With C[C@H](O)C#Cc1ccc2c(c1)O[C@@H](CN(C)C(=O)C1CCCCC1)[C@@H](C)CN([C@H](C)CO)S2(=O)=O the cytotoxicity call was “inactive”. With CN1C(=O)c2cc(NC(=O)c3ccc(C(F)(F)F)cc3)ccc2OC[C@@H]2O[C@H](CC(=O)NC3Cc4ccccc4C3)CC[C@H]21 the cytotoxicity call was “inactive”. O=C(C[C@H]1CC[C@@H]2[C@H](COC[C@@H](O)CN2Cc2cc(F)ccc2F)O1)N[C@H]1CCN(Cc2ccccc2)C1 was tested, and the cytotoxicity call was “active”. With C[C@@H]1CN([C@@H](C)CO)C(=O)c2cc(NS(=O)(=O)c3ccc(Cl)cc3)ccc2O[C@@H]1CN(C)Cc1ccc(C(F)(F)F)cc1 the cytotoxicity call was “active”. In the case of C[C@@H]1CN([C@H](C)CO)C(=O)c2cccc(NC(=O)Nc3ccc(C(F)(F)F)cc3)c2O[C@@H]1CN(C)Cc1ccc(C(=O)Nc2ccccc2N)cc1, the cytotoxicity call is reported as “inactive”. For CCCN(C)C[C@@H]1OCCCC[C@@H](C)Oc2ccc(NC(=O)Nc3c(C)noc3C)cc2C(=O)N([C@H](C)CO)C[C@@H]1C, the cytotoxicity call was “inactive”. With COc1ccc(NC(=O)Nc2ccc3c(c2)C(=O)N([C@H](C)CO)C[C@@H](C)[C@H](CN(C)Cc2ccc(Oc4ccccc4)cc2)O3)cc1 the cytotoxicity call was “inactive”. With C[C@H]1CN([C@@H](C)CO)S(=O)(=O)c2ccc(C#Cc3ccncc3)cc2O[C@H]1CN(C)C(=O)C1CCC1 the cytotoxicity call was “inactive”. With CC(C)NC(=O)N(C)C[C@H]1Oc2ccc(NC(=O)Cn3cnnn3)cc2C(=O)N([C@@H](C)CO)C[C@H]1C the cytotoxicity call was “inactive”. For COc1ccccc1CNC(=O)C[C@@H]1C[C@@H]2c3cc(NC(=O)NC4CCCC4)ccc3O[C@@H]2[C@@H](CO)O1, the cytotoxicity call was “inactive”. For CN(C)c1nc2c([nH]1)c(=O)[nH]c(=O)n2C, the cytotoxicity call was “inactive”. For CC[C@@](N)(C(=O)O)c1ccccc1, the cytotoxicity call was “inactive”. For Cc1ccc(S[C@]2(C(=O)NC(C)C)CC(=O)N(Cc3ccccc3Cl)[C@@H]2c2ccc(CO)cc2)cc1, the cytotoxicity call was “inactive”. O=C(O)[C@H]1C[C@H](O)CN1Cc1ccccc1 was tested, and the cytotoxicity call was “inactive”. In the case of O=C(O)c1cc(=O)cc[nH]1, the cytotoxicity call is reported as “inactive”. C[C@@H]1CCCCO[C@@H](CN(C)CC2CC2)[C@H](C)CN([C@@H](C)CO)C(=O)c2cc(NC(=O)Nc3ccc(F)cc3)ccc2O1 was tested, and the cytotoxicity call was “inactive”. In the case of C[C@@H]1CN([C@H](C)CO)C(=O)c2cc(NC(=O)Nc3ccc(C(F)(F)F)cc3)ccc2O[C@H]1CN(C)CC1CCCCC1, the cytotoxicity call is reported as “active”. For COc1ccc(CN(C)C[C@H]2OCCCC[C@H](C)Oc3ccc(NC(=O)Nc4ccc5c(c4)OCO5)cc3C(=O)N([C@@H](C)CO)C[C@@H]2C)cc1, the cytotoxicity call was “active”. With Cl.OC(CCN1CCCC1)(c1ccccc1)C1CCCCC1 (stereo not drawn) the cytotoxicity call was “active”. With C[N+](C)(C)C[C@@H](O)CC(=O)O the cytotoxicity call was “inactive”. For CS(=O)(=O)NCc1nnnn1-c1ccc(F)c(F)c1, the cytotoxicity call was “inactive”. With NCc1ccc2c(c1)CCO2 the cytotoxicity call was “inactive”. For COc1ccc2c3c([nH]c2c1)[C@@H](CO)N(CC1CCCC1)C[C@]13CCN(CC1)C(=O)c1ccc(cc1)F, the cytotoxicity call was “inactive”. With C[C@@H]1CN([C@@H](C)CO)C(=O)c2cc(NC(=O)Cc3ccccc3)ccc2O[C@H]1CN(C)Cc1ccc(C(=O)Nc2ccccc2N)cc1 the cytotoxicity call was “inactive”. In the case of Cc1noc(C)c1S(=O)(=O)N(C)C[C@H]1Oc2c(NS(=O)(=O)c3cn(C)cn3)cccc2C(=O)N([C@@H](C)CO)C[C@H]1C, the cytotoxicity call is reported as “inactive”. With c1cc[n+](C[n+]2ccccc2)cc1 the cytotoxicity call was “inactive”. For O=C(C[C@@H]1CC[C@H]2[C@@H](COC[C@H](O)CN2C(=O)Nc2ccc(F)cc2)O1)NCCCN1CCOCC1, the cytotoxicity call was “inactive”. With Cc1c(N2CCCC2)cc2c(c1-n1cccc1)C(C)(C)CC2(C)C the cytotoxicity call was “inactive”. With C[C@@H]1CN([C@H](C)CO)C(=O)c2cc(NC(=O)Nc3ccc(C(F)(F)F)cc3)ccc2O[C@@H](C)CCCCO[C@@H]1CN(C)Cc1ccc2c(c1)OCO2 the cytotoxicity call was “active”. Cc1ccc(S(=O)(=O)N(C)C[C@@H]2Oc3ccc(NC(=O)Nc4cccc5ccccc45)cc3CC(=O)N([C@@H](C)CO)C[C@H]2C)cc1 was tested, and the cytotoxicity call was “inactive”. In the case of COc1ccc(C#Cc2ccc3c(c2)O[C@H](CN(C)C(C)=O)[C@@H](C)CN([C@@H](C)CO)S3(=O)=O)cc1, the cytotoxicity call is reported as “inactive”.

From the antibiotic and cytotoxicity screens of Wong et al. (2023)
